Here are results for 26 molecules from PubChem BioAssay.

Calls of active or inactive are those of the source.

The assay can be described thus: basal S. cerevisiae growth modulation, no modifier, primary screen, OD600, strain BY4716, 24 h, basal condition (AID 1173). To be noted: OD600, 24 h, higher = more signal, called active from +8 up or from −8 down.
Turning to `C=C(/C(=C/C[C@H](OC(C)=O)c1ccc(CO)o1)c1cc(C(=O)OC)ccc1OC)C(C)C`, the z-score was 0.18 (inactive).

On to `COC(=O)[C@@]1(Cc2ccccc2)N=C(c2ccc(OCCCO)cc2)O[C@H]1c1ccccc1`, for which the z-score is -2.46 (inactive).

In the case of `CC(C)C[C@@H]1NC(=O)[C@@H]2C[C@H](C(=O)NCc3ccc(F)cc3)[C@H](c3cccc(OCCO)c3)N2C1=O`, the z-score is -0.929 (inactive).

`O=C1c2ccccc2[C@](Cc2ccccc2I)(C(=O)NCCN2CCOCC2)[C@H](c2ccc(CO)cc2)N1C1CCCCC1`: the z-score is -1.21 (inactive).

Turning to `O=C1c2ccccc2[C@](Cc2ccccc2I)(C(=O)NCCN2CCOCC2)[C@H](c2ccc(CO)cc2)N1Cc1ccccc1Cl`, the z-score is -0.935 (inactive).

On to `CC(C)C(=C=CC[C@@H](O)c1ccc(OCCO)cc1)C[C@@H](O)COCc1ccccc1`, for which the z-score is -2.26 (inactive).

With `COC(=O)[C@]1(CCC(=O)OC(C)(C)C)N=C(c2ccc(OCCCO)cc2)O[C@@H]1c1ccccc1CN=[N+]=[N-]`, the z-score is 1.01 (inactive).

Turning to `NC(=O)NCC#Cc1ccc2c(c1)[C@]1(C(=O)N2)[C@H](c2ccccc2OCCO)N2[C@H](c3ccccc3)[C@H](c3ccccc3)OC(=O)[C@H]2[C@@H]1C(=O)Nc1nc2ccccc2s1`, the z-score was 1.21 (inactive).

Take `C=CCC(OC(C)=O)[C@@H]1[C@@H](N(Cc2ccc(-c3ccccc3)cc2)C(=O)Cc2ccc(OC)cc2)c2cc(OCCCO)ccc2N1C(=O)Cc1ccc2ccccc2c1` (stereo partly specified): the z-score was -0.34 (inactive).

With `C=C(CCCC)C(=O)CC[C@@H](OC(=O)c1ccccc1-c1ccccc1C(=O)O)c1ccc(OCCO)cc1`, the z-score was -1.78 (inactive).

With `CCCC[C@@H]1C[C@H]1[C@@H](NC(=O)c1ccco1)c1ccccc1C(F)(F)F`, the z-score is 1.67 (inactive).

With `CCOC(=O)C[C@H]1[C@H](OC(=O)c2cc3ccccc3oc2=O)[C@@H](NC(=O)c2ccccc2)c2cc(OCCCO)ccc2N1C(=O)c1ccc2ccccc2n1`, the z-score is -0.594 (inactive).

As for `CCN(CC)c1ccc(N2CC=CC34O[C@@H]5C=CCCOC(=O)C5[C@H]3C(=O)N(CCCCCCO)[C@@H]4C2=O)cc1` (stereo partly specified), the z-score was -1.04 (inactive).

`COC(=O)[C@@]1(Cc2ccccc2)[C@H]2c3cc(C(=O)N(C)C)n(Cc4ccsc4Br)c3C[C@H]2CN1C(=O)c1ccccc1`: the z-score was 1.92 (inactive).

`COCCOC(=O)N1C(=O)[C@@]2(c3ccccc31)[C@H](c1ccccc1OCCO)N1[C@H](c3ccccc3)[C@H](c3ccccc3)OC(=O)[C@H]1[C@@H]2C(=O)N1CCN(c2ncccn2)CC1`: the z-score is 2.64 (inactive).

For `O[C@@H](Cc1ccccc1)[C@H]1C2C=CCCC=C2CN1Cc1cccc(Cl)c1` (stereo partly specified), the z-score was -4.3 (inactive).

As to `COc1cc2c(cc1OC)CN(C(=O)[C@@H]1[C@H]3C(=O)O[C@H](c4ccccc4)[C@H](c4ccccc4)N3[C@H](c3ccccc3OCCO)[C@@]13C(=O)Nc1ccc(C#CCCO)cc13)CC2`, the z-score was 1.28 (inactive).

Take `Cc1ccc(S[C@]2(C(=O)O)CC(=O)N(C(C)C)[C@@H]2c2ccc(CO)cc2I)cc1`: the z-score was -4.89 (inactive).

For `O=C1O[C@H](c2ccccc2)[C@H](c2ccccc2)N2[C@H]1[C@@H](C(=O)N1CCCCCCC1)[C@]1(C(=O)Nc3ccc(C#CCCO)cc31)[C@H]2c1ccccc1OCCO`, the z-score was 1.09 (inactive).

As to `C=CCNC(=O)[C@@H]1[C@H]2C(=O)O[C@H](c3ccccc3)[C@H](c3ccccc3)N2[C@H](c2ccc(O)cc2)[C@@]12C(=O)N(C(=O)OCCOC)c1ccc(C#CCNC(N)=O)cc12`, the z-score is 0.0215 (inactive).

Turning to `O=C(c1ccccc1)N1C(=O)[C@@]2(Cc3ccccc31)N=C(c1ccc(OCCCO)cc1)O[C@H]2c1ccccc1`, the z-score is -0.123 (inactive).

For the molecule `C=C(/C(=C/C[C@H](OC(C)=O)c1ccccc1OCCO)c1cnc2ccccc2c1)C(C)C`, the z-score is 0.323 (inactive).

Take `CC(C)C(CO)N1C(=O)[C@@H]2C3C(=O)OCCC/C=C\[C@H]3OC23C=CCN(CCN2CCOCC2)C(=O)[C@@H]13` (stereo partly specified): the z-score is 0.384 (inactive).

Take `CCCC[C@H]1OB(O)C[C@H]2C1=C(COC)C[C@H]1C(=O)N(C)C(=O)[C@H]12`: the z-score was -1.56 (inactive).

For `COC(=O)[C@@]1(Cc2ccc(F)cc2)[C@H]2c3cc(C(=O)N(C)C)n(Cc4ccc(Cl)c(C(F)(F)F)c4)c3C[C@H]2CN1C(=O)c1ccccc1`, the z-score was 0.359 (inactive).

In the case of `COc1ccc(CCNC(=O)[C@@]2(Sc3ccc(C)cc3)CC(=O)N(C3Cc4ccccc4C3)[C@@H]2c2ccc(CO)cc2I)cc1`, the z-score is -3.1 (inactive).
